From the supplement of paper PMC3545927
The list shows a part of the results. How many sequences the whole screen found active is unknown.

Molecular target: furin, P09958
Assay: furin cleavage Z-score vs untreated control; higher = more cleavage, active = 3.5 or more, inactive = 1 or less, 8 variable residues between constant flanks
Description: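 Multiplexed peptide-cDNA fusion cleavage assay. 8-mer variable peptides flanked by constant Cys-Ala (N-term) and Ala-Gly-Asn-Ala-Ser-Ala-Ser-Ala (C-term) and conjugated to a cDNA oligonucleotide were bead-immobilised via the N-terminus. They were treated with purified furin at a 1:10 enzyme:substrate ratio in 50 mM HEPES pH 7.5, 1 mM CaCl2, 100 mM NaCl for 7.5, 15 or 30 min. Released cDNA was counted by next-generation sequencing, and log counts versus no-furin controls were lowess-adjusted and converted to robust Z-scores.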

Sequence of furin, P09958 (P09958 whole entry): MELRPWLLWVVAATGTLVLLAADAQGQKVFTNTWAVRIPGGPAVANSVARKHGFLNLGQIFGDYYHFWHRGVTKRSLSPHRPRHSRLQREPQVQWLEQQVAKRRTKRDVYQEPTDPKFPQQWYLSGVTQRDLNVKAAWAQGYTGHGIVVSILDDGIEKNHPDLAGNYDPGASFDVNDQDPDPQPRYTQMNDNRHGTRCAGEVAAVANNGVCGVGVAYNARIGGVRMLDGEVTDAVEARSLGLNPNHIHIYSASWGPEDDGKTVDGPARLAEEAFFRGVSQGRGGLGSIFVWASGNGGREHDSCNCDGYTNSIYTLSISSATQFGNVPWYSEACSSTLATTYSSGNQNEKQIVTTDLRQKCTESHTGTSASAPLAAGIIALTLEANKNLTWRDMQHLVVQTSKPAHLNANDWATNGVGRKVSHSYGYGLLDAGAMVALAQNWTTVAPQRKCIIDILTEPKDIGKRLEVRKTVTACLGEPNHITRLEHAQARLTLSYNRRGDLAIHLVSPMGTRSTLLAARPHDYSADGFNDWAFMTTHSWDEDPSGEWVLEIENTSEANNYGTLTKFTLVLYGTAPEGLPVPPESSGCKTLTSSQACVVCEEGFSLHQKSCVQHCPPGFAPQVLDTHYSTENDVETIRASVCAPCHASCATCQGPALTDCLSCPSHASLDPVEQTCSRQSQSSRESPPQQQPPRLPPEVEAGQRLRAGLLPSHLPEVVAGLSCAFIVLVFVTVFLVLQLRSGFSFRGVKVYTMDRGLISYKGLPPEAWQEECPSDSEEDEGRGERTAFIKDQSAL

Row | Sequence | furin cleavage Z-score (7.5 min) | furin cleavage Z-score (15 min) | furin cleavage Z-score (30 min)
1 | CAMEECGQHLAGNASASA [HC22] | 0.622 (inactive) | 0.186 (inactive) | 1.5
2 | CARDKKSLLQAGNASASA [FS-2133] | 0.497 (inactive) | 0.302 (inactive) | -0.611 (inactive)
3 | CARDKRSALQAGNASASA [FS-1945] | 8.56 (active) | 10.4 (active) | 8.42 (active)
4 | CARSKRAQTQAGNASASA [FS-2807] | 3.83 (active) | 4.65 (active) | 3.76 (active)
5 | CARSKRREMQAGNASASA [FS-3207] | 0.975 (inactive) | 0.582 (inactive) | 0.62 (inactive)
6 | CARAAICGKYAGNASASA [HC1629] | -0.897 (inactive) | -0.988 (inactive) | -0.655 (inactive)
7 | CARSKRKKEVAGNASASA [FS-2304] | 1.21 | -0.317 (inactive) | -0.337 (inactive)
8 | CARSKRASYVAGNASASA [FS-2808] | 5.25 (active) | 9.12 (active) | 8.21 (active)
9 | CARDKRLAYSAGNASASA [FS-3217] | -0.235 (inactive) | -0.255 (inactive) | 0.271 (inactive)
10 | CARSYRYALQAGNASASA [FS-3101] | 2.16 | -0.873 (inactive) | -0.277 (inactive)
11 | CARDKRWVKYAGNASASA [FS-2652] | 0.63 (inactive) | 2.15 | 6.84 (active)
12 | CARSKRRKYVAGNASASA [FS-3170] | -1.22 (inactive) | -0.271 (inactive) | 0.492 (inactive)
13 | CADPMEECSQAGNASASA [HC1819] | 0.273 (inactive) | -1.88 (inactive) | -0.65 (inactive)
14 | CAELEVPCHRAGNASASA [HC2445] | 0.172 (inactive) | 0.852 (inactive) | 0.435 (inactive)
15 | CAMGFSYDTRAGNASASA [HC1478] | -0.658 (inactive) | -1.06 (inactive) | -0.421 (inactive)
16 | CATTMCSGSWAGNASASA [HC1866] | -0.934 (inactive) | -1.58 (inactive) | -0.286 (inactive)
17 | CAVVCCSMSVAGNASASA [HC2090] | -0.627 (inactive) | 0.955 (inactive) | 1.16
18 | CARSKRRDANAGNASASA [FS-2306] | -0.438 (inactive) | 0.401 (inactive) | 2.07
19 | CARSKRALENAGNASASA [FS-2523] | 9.22 (active) | 11 (active) | 8.18 (active)
20 | CARDKRKLGAAGNASASA [FS-1691] | -0.964 (inactive) | 0.648 (inactive) | 1.45
21 | CARDKRKQRQAGNASASA [FS-2205] | 1.77 | 4.76 (active) | 3.43
22 | CARSKRGTEDAGNASASA [FS-3084] | 8.96 (active) | 9.33 (active) | 8.39 (active)
23 | CARSKRIWLDAGNASASA [FS-1929] | 0.312 (inactive) | 0.0956 (inactive) | 0.362 (inactive)
24 | CARSKRVLWDAGNASASA [FS-2525] | -1.38 (inactive) | -1.33 (inactive) | -0.22 (inactive)
